Source: PubChem BioAssay (NCI)
The panel holds about 83,000 compounds, 20% with a hit somewhere; the sample as a whole holds those more often.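 Interpretation: 100, growth as untreated; towards 0, rising growth inhibition; 0, no net growth; 0 to -100, cell death. Compounds scoring below 10 were considered active.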 Values without a mark were called inactive. Active and inactive are the calls of the source.

What follows are compounds tested on SNB-75 CNS (assay: NCI-60 one-dose screen, 48 h (100 = growth as untreated, 0 = no growth, -100 = all killed)). Settings: 10 µM unless noted.

SMILES	growth
O=C1/C(=C/c2ccc(O)cc2)COc2ccc(-c3ccccc3)cc21	90.4%
CC(=O)N1N=C(c2cccc(Nc3ccncc3)c2)CC1c1ccc2c(c1)OCO2 (stereo not drawn)	80.2%
Clc1nc(Cl)c2ncn(CCOCCn3cnc4c(Cl)nc(Cl)nc43)c2n1	-92.3% (active)
COc1ccc(/C=C2\COc3ccc(-c4ccccc4)cc3C2=O)cc1O	31.9%
Cc1c2c(cc[n+]1Cc1ccccc1)c1ccc(OCC3CCCCC3)cc1n2CC1CCCCC1	-87.3% (active)
CC[N+](CC)(CCCC(C)[N+]1(Cc2ccccc2)C(C)=CC=C1C)Cc1ccccc1 (stereo not drawn)	87.6%
CN1C(=O)N(C)[C@H]2NC(NN)=N[C@H]21	80.9%
O=C(Nc1cccc(Cl)c1)Oc1c(Br)c(Br)c(Br)c(Br)c1Br	90%
NC(=O)c1ncn(C2OC(CO)C(O)C2O)n1 (stereo not drawn)	80.6%
COc1cc(/C=C/C(=O)c2c(C)oc3nc[nH]c(=O)c23)ccc1O	84.4%
COc1cc(NCCCN(CC(C)C)CC(C)C)c2ncccc2c1	95.4%
O=[N+]([O-])c1cccc(-c2nc(-c3ccc(Cl)cc3Cl)cn2-c2ccccc2)c1	-56.7% (active)
O=C(N/N=C/c1ccc(F)cc1)c1ccccc1Nc1cccc(C(F)(F)F)c1	99.5%
COc1ccc(Cn2nc(-c3cc(OC)c(OC)c(OC)c3)c3c2CCc2cnoc2-3)cc1OC	37.8%
Fc1ccc(C2CC(c3cccc(Nc4ccncc4)c3)=NN2c2ccccc2)cc1 (stereo not drawn)	68.2%
CCn1cc(C2NC(=O)c3ccccc3N2)c2cccc(C)c21 (stereo not drawn)	-26.9% (active)
Cc1nc2sc(C(=O)Nc3ccccc3)c(N)c2cc1C(=O)c1ccc(C(F)(F)F)cc1	17.4%
CC(=O)c1c(C)[nH]c(-c2nc3ccc(N4CCN(C)CC4)cc3[nH]2)c1-c1ccccc1	-10.6% (active)
CCC1(CC)NC(=O)c2c(c3ccc(Cl)c(Cl)c3n2C)C1C#N (stereo not drawn)	90%

SMILES	growth
O=C(Nc1ccc(F)cc1)c1c(NC(=O)C(F)(F)F)sc2c1CCCCC2	-23% (active)
O=C(NCCN1CCOCC1)OCc1nc2nc(Cl)nc(N3CCOCC3)c2[nH]1	1.3% (active)
CC(C)[N+](C)(CCOC(COc1ccccc1)COc1ccccc1)C(C)C	70.9%
COc1ccc(C(=O)c2cc3c(N)c(C(=O)Nc4cccc(Cl)c4C)sc3nc2C)cc1	-7.69% (active)
COc1ccccc1/C=C1\Oc2cc(OCCCN3CCCC3)ccc2C1=O	83.5%
CCc1nc(C)cn1C(=O)OCc1nc2nc(Cl)nc(N3CCOCC3)c2[nH]1	1.78% (active)
CN1CCN(c2cc(F)c(NC3=C(Cl)C(=O)c4ncccc4C3=O)c(F)c2)CC1	38%
COc1ccc(Cl)cc1NC(=O)c1c(NC(=O)C(F)(F)C(F)(F)F)sc2c1CCCCC2	-9.76% (active)
COc1ccccc1/C=C1\COc2ccc(-c3ccccc3)cc2C1=O	42.2%
O=C(O)CCCCCCCCCCCCCCC(=O)O	88.2%
NC(=O)C1(N2CCCCC2)CCN(CCCC(=O)c2ccc(F)cc2)CC1	23.5%
CCN1C(=O)/C(=c2\sc3n(c2=O)NC2C(N=3)N(CC)C(=O)N2CC)c2ccccc21 (stereo not drawn)	7.11% (active)
CCCCCCCCCCCCCCCC(=O)OC[C@@]1(O)C[C@@]23CC[C@@H]4C(C)(C)[C@H](O)CC[C@@]4(C)[C@@H]2CC[C@H]1C3	99.6%
CCOC(=O)c1ccc(Nc2ccnc(SCC(=O)c3ccc(C#N)cc3)n2)cc1	102%
O=S(=O)(c1cccc(NC2=Nc3cccc4cccc2c34)c1)N1CCCC1	73.3%
COc1ccccc1N1CCN(C(=O)c2ccc3nc(NC(=O)c4ccc(NCCc5ccccc5)c([N+](=O)[O-])c4)sc3c2)CC1	91.4%
CCN(CC)CCOC(COc1cc(C)cc(C)c1)COc1cc(C)cc(C)c1	61.4%
COc1ccc(Nn2c(SCC(=O)Nc3nc(-c4ccc(Cl)cc4)cs3)nc(C)c2C)cc1	45.8%
CC1=CC2(C)/C=C(C)/C=C\CC(O)/C=C3/C=CC(=C4C(=O)OC2(CC1C)C4=O)OC3 (stereo not drawn)	53.3%
